{"source": "PubChem BioAssay AID1825", "about": "(The Scripps Research Institute Molecular Screening Center, 2009)", "note": "Out of some 290,000 compounds screened, about 2,300 (0.79%) were called active. This is one part of a sample in which actives are shown more often than they occur. Rule as the data show it: active = inhibition above about 22%; inactive = the rest."}
{"assay": "cytotoxicity in IEC-6 intestinal epithelial cells, primary screen, cytotoxicity control for KLF5 inhibitor project, cell-based, luminescence (AID 1825);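 also: 0% = plate median of test compound wells and 100% = cytotoxic reference compound wells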", "details": "IEC-6 cytotoxicity, luminescence viability; at 5 µM; active compounds read high"}
{"smiles": "CN1C2CCC1CC(NC(=O)c1ccc([N+](=O)[O-])cc1)C2", "note": "(stereo not drawn)", "inhibition": "5% (inactive)"}
{"smiles": "COc1cc2c(cc1OC)CN(C(=O)c1cc(=O)c3ccccc3o1)CC2", "inhibition": "18.2% (inactive)"}
{"smiles": "O=C(Cc1cccs1)Nc1ccc([N+](=O)[O-])cc1", "inhibition": "-0.5% (inactive)"}
{"smiles": "Cc1ccc(NC(=O)Cn2nnc(C(=O)NCc3ccco3)c2N)c(C)c1", "inhibition": "-1.1% (inactive)"}
{"smiles": "COc1cc2c(cc1O)[C@H](Cc1ccc(Oc3cc(C[C@@H]4NCCc5cc(OC)c(O)cc54)ccc3O)cc1)NCC2", "inhibition": "1.5% (inactive)"}
{"smiles": "CCOC(=O)c1c(C)[nH]c2c1-c1ccccc1C(=O)C2=O", "inhibition": "43.3% (active)"}
{"smiles": "Cc1cccc(/C=N/NC(=O)CNc2cccc3ccccc23)n1", "inhibition": "37.6% (active)"}
{"smiles": "Cc1ccc(S(=O)(=O)N(C)C2(C)CCS(=O)(=O)C2)cc1", "note": "(stereo not drawn)", "inhibition": "-8.7% (inactive)"}
{"smiles": "O=C(Nn1cc(C(=O)N2CCN(c3ccccc3F)CC2)c2ccccc2c1=O)c1cnccn1", "inhibition": "23.7% (active)"}
{"smiles": "CCOC(=O)C(C(=O)OCC)C(C#N)c1ccccc1", "note": "(stereo not drawn)", "inhibition": "3.7% (inactive)"}
{"smiles": "O=C1NC(Nc2nc3ccccc3s2)(C(F)(F)F)C(=O)N1C1CCCCC1", "note": "(stereo not drawn)", "inhibition": "28.2% (active)"}
{"smiles": "CCn1ccnc1CN(C)C(=O)c1cc(COc2ccc(-n3cncn3)cc2)on1", "inhibition": "-7.1% (inactive)"}
{"smiles": "O=C(c1cc2ccccc2s1)N1CCN(c2ccccn2)CC1", "inhibition": "3.8% (inactive)"}
{"smiles": "O=C(OCc1ccc(-c2ccccc2)cc1)c1cccc(O)c1", "inhibition": "-3.8% (inactive)"}
{"smiles": "COc1ccc(C(=O)NN(C)c2nc(-c3ccccc3)cc(C)c2S(C)(=O)=O)cc1", "inhibition": "1% (inactive)"}
{"smiles": "Cc1nc(Nc2ccc3c(c2)OCCO3)c2nnn(Cc3ccccc3Cl)c2n1", "inhibition": "22.2% (active)"}
{"smiles": "CN(NC(=O)c1ccccc1)c1nc2ccccc2nc1C(F)(F)F", "inhibition": "-0.3% (inactive)"}
{"smiles": "Cc1cccc(-n2ncc(C#N)c2-n2cccc2)c1", "inhibition": "1.1% (inactive)"}
{"smiles": "COc1cc(C(=O)NN(CCC#N)C2=NS(=O)(=O)c3ccccc32)cc(OC)c1OC", "inhibition": "-4.2% (inactive)"}
{"smiles": "O=C(Cc1ccc([N+](=O)[O-])cc1)Nc1ccc(C(=O)N2CCOCC2)cc1", "inhibition": "-2.8% (inactive)"}
{"smiles": "Cc1oc2cc3oc(=O)ccc3cc2c1C", "inhibition": "3.1% (inactive)"}
{"smiles": "C[C@@H](NC(=O)[C@@H]1Cc2ccccc2CN1)C(=O)NC1CCCC1", "inhibition": "0.2% (inactive)"}
{"smiles": "O=C(NCCc1nnc2ccc(SCC(=O)N3CCOCC3)nn12)c1ccccc1", "inhibition": "-3.4% (inactive)"}
{"smiles": "Cc1ccc(C(=O)/C=C/c2c(C)nn(-c3ccccc3)c2Cl)cc1", "inhibition": "7.3% (inactive)"}
{"smiles": "COc1ccccc1C(C)NC(=O)Cc1ccsc1", "note": "(stereo not drawn)", "inhibition": "1.9% (inactive)"}
{"smiles": "CCc1ccc2[nH]c(=O)c(Cc3ccccc3)c(O)c2c1", "inhibition": "-0.4% (inactive)"}
{"smiles": "CCOC(=O)CNc1nc(Cl)nc(Nc2ccc(OC)cc2OC)n1", "inhibition": "6.5% (inactive)"}
{"smiles": "CC(=O)NCCc1ccc(S(=O)(=O)Nc2ccc(C)c(S(=O)(=O)N3CCOCC3)c2)cc1", "inhibition": "2.5% (inactive)"}
{"smiles": "Cc1cc(C)n2nc(CNS(=O)(=O)c3c(F)c(F)c(F)c(F)c3F)nc2n1", "inhibition": "31.5% (active)"}
{"smiles": "O=C(CSc1nnc2ccc(-c3ccncc3)nn12)N1CCCCC1", "inhibition": "-4.1% (inactive)"}
{"smiles": "Cc1cc(C)n(-c2nc(C(F)(F)F)nc3ccccc23)n1", "inhibition": "5.6% (inactive)"}
{"smiles": "Cc1cc2c(cc1S(=O)(=O)CCC(=O)NCc1ccccc1)OCC(=O)N2", "inhibition": "11% (inactive)"}
{"smiles": "CCCOc1ccc(C2=CSC3=NCCN23)cc1Cl", "inhibition": "-2.6% (inactive)"}
{"smiles": "C/C(=N\\NC(=O)c1ccccc1F)c1ccccn1", "inhibition": "29.2% (active)"}
{"smiles": "COc1ccc(NC(=O)c2cccc(NC(=O)c3ccco3)c2)c(OC)c1", "inhibition": "4.3% (inactive)"}
{"smiles": "Cc1nc2sccn2c(=O)c1S(=O)(=O)NCCc1ccccc1", "inhibition": "-0.1% (inactive)"}
{"smiles": "CCN(C(=O)C1CCCN(c2nc(-c3ccc(OC)cc3)no2)C1)c1ccc(OC)cc1", "note": "(stereo not drawn)", "inhibition": "-1.6% (inactive)"}
{"smiles": "CCOCCCNc1nc(-c2ccccc2)nc2ccccc12", "inhibition": "-4% (inactive)"}
{"smiles": "Cc1nc(Nc2ccccc2F)c2nnn(Cc3ccccc3Cl)c2n1", "inhibition": "-5.6% (inactive)"}
{"smiles": "O=C(Nc1nnc(C2CC2)s1)c1cc(Cl)sc1Cl", "inhibition": "0.1% (inactive)"}
{"smiles": "COc1ccccc1NC(=O)C1=C(C)NC(=O)NC1c1ccc(C)s1", "note": "(stereo not drawn)", "inhibition": "-4.5% (inactive)"}
{"smiles": "CCc1c(C)nc2c(-c3ccccc3)c(C)nn2c1Nc1ccc(NC(C)=O)cc1", "inhibition": "-10.5% (inactive)"}
{"smiles": "C/C(=N\\NC(=O)c1ccoc1C)c1ccccc1O", "inhibition": "98.7% (active)"}
{"smiles": "CC1(C)C(C=C(Cl)Cl)C1C(=O)N(Cc1ccc(Cl)cc1)C1CCS(=O)(=O)C1", "note": "(stereo not drawn)", "inhibition": "-12.5% (inactive)"}
{"smiles": "O=c1oc2ccccc2cc1-c1cn(-c2ccccc2)c(=S)[nH]1", "inhibition": "30.6% (active)"}
{"smiles": "O=C1C(=O)N(CC2COc3ccccc3O2)c2ccccc21", "note": "(stereo not drawn)", "inhibition": "65.8% (active)"}
{"smiles": "CCOc1cc(C(=O)N2CCc3cc(OC)c(OC)cc3C2)ccc1OC(F)F", "inhibition": "90% (active)"}
{"smiles": "COc1cc(OC)nc(S(C)(=O)=O)n1", "inhibition": "6.6% (inactive)"}
